# Reference: PubChem BioAssay (NCATS)
# Records with an inconclusive call do not appear. Values without a mark were called inactive. The source made the active and inactive calls. The call rests on the fitted dose curve; in most records, active means well fitted cell-killing curve with a large enough effect; inconclusive means small, poorly fitted or top-dose-only effect; inactive means no such curve, though single readings can be large or run the other way.
# Test: qHTS of pediatric cancer cell lines to identify multiple opportunities for drug repurposing: Primary screen for SK-N-MC cells (AID 1347093)
# Details: SK-N-MC viability, CellTiter-Glo luminescence, 48 h; series mostly up to 46 µM; activity change, negative = cytotoxic: at the top concentration
# Text: Drug repurposing or repositioning has been offered as a strategy for drug development in oncology programs. This approach has special potential for childhood cancers and other rare or orphan diseases, where the expected return on new drug development has been a disincentive to pharmaceuticals.
# In this project we exploit the poly-pharmacology of drugs to discover new indications via phenotypic screening of a panel of 19 well-characterized cell lines derived from solid tumors seen in children and adolescents. The goal is to identify approved drugs with previously unrecognized anticancer properties that has the potential to reveal new mechanisms and biological processes involved in carcinogenesis or drug resistance. We employed a titration-based paradigm (quantitative high-throughput screening or qHTS), where all compounds were tested at multiple concentrations for their effect on cell viability. Concentration-response curves (CRCs) were derived directly from the primary screen, and both potency and efficacy values were used to identify compounds with robust bioactivity profiles. We screened the NIH Chemical Genomics Center (NCGC) Pharmaceutical Collection (NPC) and Mechanism Interrogation Plate (MIPE) small molecule collections of approved and investigational compounds against these cell lines; and measured metabolically active cells after 48 hours of compound treatment as a proxy for cell viability.
# Assay Submitter: Nathalia J. Martinez, National Center for Advancing Translational Sciences, National Institutes of Health, Rockville, MD, USA; email: natalia.martinez@nih.gov
# [1] Shen, M et al. Quantitative high-throughput phenotypic screening of pediatric cancer cell lines identifies multiple opportunities for drug repurposing. Oncotarget 2017 Dec 19;9(4):4758-4772. PMID 29435139.
# The cells were obtained from University of North Carolina (UNC), Pediatric Preclinical Testing Program (PPT), and Coriell Institute (CI).
# qHTS cell viability assay:
# Cells were assayed in growth media at a density of 500-1,000 cells/well. Five microliters of cells were dispensed into 1,536-well, white, solid-bottom, TC-treated plates (Greiner Bio One) using a multidrop dispenser and incubated at 37 degrees C, 5% CO2, under a humidified atmosphere for 5 hours. Twenty-three nanoliters of compounds and controls (neutral control DMSO or positive control bortezomib at final concentration of 2.3 µM) were subsequently transferred by Kalypsys pintool. For primary screens, the MIPE collection was tested at 11-point dilutions (final concentrations range from 0.78 nM to 46 µM) and the NPC collection at 8-point dilutions (final concentrations range from 0.59nM to 46 µM). Compounds tested in follow-up screens were assayed at 11-point dilutions. Cells were incubated for 48 hours, followed by addition of 3 uL of CellTiter-Glo (Promega). After a 15 min incubation at room temperature, samples were analyzed for luminescence intensity using a ViewLux High-throughput CCD imager equipped with clear filters.
# Potency means the concentration at half of the fitted maximal effect.
SMILES,"activity change, negative = cytotoxic",Potency
c1ccc2c(c1)sc1ccccc12,-15.5%,
COP(=S)(OC)Oc1ccc(SC)c(C)c1,-12.2%,
Oc1ccc(Cl)cc1,-1.16%,
O=C(O)c1ccc(=O)[nH]c1,-1.75%,
[N-]=[N+]=CC(=O)OC[C@H](N)C(=O)O,-16.5%,
C[C@H](N)C(=O)c1ccccc1,-2.95% [at 155 µM],
C[C@@H](N)[C@@H](O)c1ccccc1,6.42%,
CN1C(=O)COc2c(C(=O)NC3CN4CCC3CC4)cc(Cl)cc21 (stereo not given),,inactive
CCCOC(=O)c1cncn1C(C)c1ccccc1 (stereo not given),-3.04%,
O=[N+]([O-])O[C@H]1CO[C@H]2[C@@H]1OC[C@H]2O[N+](=O)[O-],-9.51%,
C[C@]12CC[C@@H]3c4ccc(OC(=O)N(CCCl)CCCl)cc4CC[C@H]3[C@@H]1CC[C@@H]2OP(=O)(O)O,4.81%,
COc1cc(CCN)cc(OC)c1OC,-20.3% [at 92.7 µM],
C[C@]12CCC(=O)C=C1CC[C@@H]1[C@H]3CC[C@](C)(O)[C@@]3(C)CC[C@@H]12,,30.9 µM (active)
Nc1ccccc1C(=O)O,-14.8%,
CC(=O)C1CCOC1=O (stereo not given),-15.8%,
COc1cccc2c1C(=O)c1c(O)c3c(c(O)c1C2=O)C[C@@](O)(C(=O)CO)CC3OC1CC(N2CCOC(OC)C2)C(O)C(C)O1 (stereo not given in full),,0.0084 µM (active)
CC(C)(C)NCC(O)c1ccccc1Cl (stereo not given),-0.344%,
NC1=NC(=O)C(c2ccccc2)O1 (stereo not given),-3.68%,
CN(C)CCc1c[nH]c2cccc(OP(=O)(O)O)c12,-16.5% [at 92.7 µM],
COc1ccc2c3c1O[C@H]1[C@H](O)CC[C@H]4[C@@H](C2)N(C)CC[C@@]341,-19.5% [at 92.7 µM],

SMILES,"activity change, negative = cytotoxic",Potency
C[C@]12CC[C@@H]3c4ccc(OC(=O)N(CCCl)CCCl)cc4CC[C@H]3[C@@H]1CC[C@@H]2O,-15.9%,
C[N+]1(CCF)[C@@H]2CC[C@H]1CC(OC(=O)C(O)(c1ccccc1)c1ccccc1)C2 (stereo not given in full),2.69%,
CCC1(CC)C(=O)C=CNC1=O,10.9%,
CC(=O)OCC1=C(C(=O)O)N2C(=O)[C@@H](N)[C@H]2SC1,2.44% [at 16.1 µM],
COc1ccc2c(c1OC)C(=O)O[C@H]2[C@@H]1c2cc3c(cc2CCN1C)OCO3,-3.45%,
C[C@]12CCC(=O)C=C1CC[C@@H]1[C@@H]2CC[C@]2(C)C(=O)CC[C@@H]12,-15.6%,
NC(=O)c1cc([N+](=O)[O-])cc([N+](=O)[O-])c1,1.29%,
CNCC(=O)c1ccc(O)c(O)c1,-10.1%,
ClCCN1CCCC1,-9.49%,
CC(C)NC(C)C,-1.49%,
CCN[C@@H](C)Cc1cccc(C(F)(F)F)c1,-18.1%,
NNc1ccccc1,-20.3%,
COC1CC(=C(c2cccs2)c2cccs2)C[N+](C)(C)C1 (stereo not given),-27.1%,
C=CCC1(C(C)CC)C(=O)NC(=O)NC1=O (stereo not given),-13%,
CCN(CCO)CCn1c(Cc2ccccc2)nc2c1c(=O)n(C)c(=O)n2C,-5.02%,
Nc1ccccc1,-1.52%,
CCCN(CCC)C(=O)Cc1c(-c2ccc(Cl)cc2)nc2ccc(Cl)cn12,,16.8 µM (active)
c1ccc(CN2CCNCC2)cc1,-3.32% [at 155 µM],
O=c1[nH]oc2c1CCNC2,-0.102%,
CC(C(=O)c1ccccc1)N(C)C (stereo not given),-16.3%,
